Source: PubChem BioAssay (NCI)
About 83,000 compounds went through this panel and 20% of them were active in at least one assay; those are over-represented in the sample as a whole.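 Each cell line was grown in a 96-well plate and treated with one concentration of compound for 48 hours. Values below 10 were considered active.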 The source made the active and inactive calls.

Key:
Assay in all cases: NCI-60 one-dose screen, 48 h (100 = growth as untreated, 0 = no growth, -100 = all killed)
Conditions in all cases: 10 µM
[1] = tested on: HOP-92 NSCLC
[2] = tested on: NCI-H522 lung
[3] = tested on: MDA-MB-231 breast
[4] = tested on: RXF 393 renal
[5] = tested on: SK-MEL-5 melanoma
[6] = tested on: CCRF-CEM leukemia
[7] = tested on: OVCAR-4 ovarian
[8] = tested on: NCI/ADR-RES ovarian
[9] = tested on: BT-549 breast
[10] = tested on: MDA-MB-435 melanoma
[11] = tested on: SW-620 colon
[12] = tested on: MCF7 breast
[13] = tested on: HCT-116 colon
[14] = tested on: KM12 colon
[15] = tested on: PC-3 prostate
[16] = tested on: SNB-19 CNS
[17] = tested on: T-47D breast
[18] = tested on: HCC-2998 colon

Measured: growth

Cn1cc(-c2cc3nc(-c4c[nH]c5ccccc45)cc(N)n3n2)c2cc(Cl)ccc21
active: [1] -81% | [2] -72.1% | [3] -69.4% | [4] -82.7% | [5] -99% | [6] -12.6% | [7] -73.8% | [8] -48.5% | [9] -90.4% | [10] -93.1% | [11] -61% | [12] -85.9% | [13] -84.6% | [14] -82.2%

COc1ccc(Cn2cc(C#N)c(N)c2C(C)=O)c(OC)c1
inactive: [1] 85.7% | [2] 104% | [3] 101% | [4] 107% | [15] 97.6% | [5] 99.1% | [6] 105% | [7] 110% | [8] 102% | [9] 107% | [10] 108% | [11] 106% | [12] 101% | [13] 99.2% | [14] 106%

O=C(CN1CCN(c2ncnc3c2cnn3-c2ccccc2)CC1)Nc1ccc(Cl)cc1
active: [5] 0.35%
inactive: [1] 69.8% | [3] 63.3% | [4] 74.4% | [16] 66.5% | [15] 38.8% | [6] 51.9% | [7] 44.5% | [8] 48% | [17] 26.7% | [9] 39.1% | [10] 47% | [11] 78.4% | [12] 27.6% | [13] 51.8% | [18] 55.8% | [14] 53.1%

CCOc1ccc(/C=N/NC(=O)Cn2nc(Cc3ccc(OC)cc3)c3onc(C)c3c2=O)cc1
active: [1] -25.7% | [4] -65.6% | [13] -23.3%
inactive: [2] 46.6% | [3] 20.7% | [5] 89.2% | [6] 17.9% | [7] 10.1% | [8] 13.2% | [9] 23.7% | [10] 50.5% | [11] 23% | [12] 27.9% | [14] 47.9%

O=C1S/C(=C\c2ccc([N+](=O)[O-])cc2)C(=O)N1CCN1CCCCC1
inactive: [1] 146% | [3] 102% | [4] 132% | [5] 101% | [6] 116% | [7] 111% | [8] 109% | [9] 118% | [10] 102% | [11] 113% | [12] 94.2% | [13] 105% | [14] 105%

COc1ccc(Cc2nn(CC(=O)N/N=C/c3ccc(Br)cc3)c(=O)c3c(C)noc23)cc1
inactive: [2] 29.2% | [3] 21.1% | [16] 21.6% | [15] 43.9% | [5] 85.7% | [6] 40.5% | [8] 41.1% | [9] 50% | [10] 54.1% | [11] 48.8% | [12] 40.4% | [18] 73.8% | [14] 60.7%
active: [1] -15% | [4] -33.7% | [7] -44% | [17] -1.9% | [13] 0.469%

O=C(c1ccc(F)cc1)C(c1c[nH]c2ccccc12)c1c[nH]c2ccccc12
active: [6] 3.4% | [11] 5.23% | [13] 7.24%
inactive: [1] 90.5% | [3] 58.8% | [4] 40.3% | [15] 41% | [5] 89.8% | [7] 55.9% | [8] 54.7% | [17] 63.9% | [9] 71.4% | [10] 58.4% | [12] 15.2% | [14] 70.3%

Fc1ccc(-c2csc(Nc3cccc(Nc4nc(-c5ccc(F)cc5)cs4)c3)n2)cc1
inactive: [1] 39.2% | [3] 64.6% | [4] 75.5% | [16] 70.2% | [5] 61.2% | [6] 59.1% | [7] 55.7% | [8] 63.7% | [9] 64% | [10] 63.1% | [11] 70.3% | [12] 24.7% | [13] 57.7% | [18] 35.2% | [14] 37.6%

Cn1cc(-c2nnc(N)nc2-c2c[nH]c3ccc(F)cc23)c2cc(Br)cnc21
inactive: [1] 26.4% | [3] 56.1% | [4] 38.7% | [15] 56.8% | [5] 81.9% | [6] 35.4% | [7] 59.6% | [8] 68.1% | [17] 44.1% | [9] 51.1% | [10] 67.2% | [11] 68.5% | [12] 27.7% | [13] 59.2% | [14] 61.5%

O=C(CN1CCN(c2ncnc3c2cnn3-c2ccccc2)CC1)Nc1ccc(Br)cc1
inactive: [1] 74.6% | [3] 66.7% | [4] 76% | [16] 69.3% | [15] 49.1% | [6] 61.6% | [7] 56.5% | [8] 56.1% | [17] 41.6% | [9] 50% | [10] 53.2% | [11] 78.1% | [12] 36.8% | [13] 52.5% | [18] 78.8% | [14] 57.5%
active: [5] 9.44%

Cn1cc(-c2cc(N)n3nc(-c4cn(C)c5ccccc45)cc3n2)c2cc(F)ccc21
active: [1] -78.4% | [3] -56% | [4] -76.3% | [16] -6.35% | [15] -28% | [5] -87.9% | [6] -9.43% | [7] -38.2% | [8] -21.1% | [17] -50.1% | [9] -69.9% | [10] -81.1% | [11] -54.4% | [12] -56.2% | [13] -92.1% | [14] -69.1%

CC1(C)CC[C@]2(C(=O)O)CC[C@]3(C)C(=CCC4[C@@]5(C)C[C@@H](O)[C@@H]6OC(c7cccc(F)c7)OC[C@@]6(C)C5CC[C@]43C)C2C1 (stereo partly specified)
active: [13] 9.3%
inactive: [1] 41.9% | [3] 60.7% | [4] 67.2% | [16] 45.7% | [15] 32.1% | [5] 45.9% | [6] 32% | [7] 54.6% | [8] 43.7% | [9] 39% | [10] 58.1% | [11] 31% | [12] 21.5% | [18] 37.5% | [14] 21.3%

CCOC(=O)C1=C(N)N(c2ccc(C)cc2)C2=C(C(=O)CC(C)(C)C2)C1c1ccccc1Br (stereo unspecified)
inactive: [1] 71.6% | [2] 67.5% | [3] 93.4% | [4] 86.5% | [5] 77.4% | [6] 39.5% | [7] 83.2% | [8] 95.7% | [9] 93.9% | [10] 82.6% | [11] 46% | [12] 56.6% | [13] 40.6% | [14] 83.8%

COc1cc2oc(-c3cccc(C(=O)Nc4ccc(Cl)cc4)c3)cc(=O)c2c(OCCN)c1OC
active: [1] -84% | [2] -87.1% | [3] -86.7% | [4] -85% | [15] -87.3% | [5] -94.7% | [6] -52.6% | [7] -62.9% | [8] -74.7% | [17] -73.8% | [9] -88.2% | [10] -76.9% | [11] -79.4% | [12] -71.5% | [13] -90.3% | [18] -80.8% | [14] -83.2%

C#CCOc1cc(N(CC)CC)ccc1C(C(=O)NC(C)(C)C)N(C(=O)C1CCc2cc(F)ccc2O1)c1ccc(F)cc1F (stereo unspecified)
inactive: [1] 30.5% | [2] 30.7% | [3] 55.4% | [4] 64.6% | [5] 11.2% | [6] 39.7% | [7] 43.7% | [8] 53.1% | [17] 37.4% | [9] 31.1% | [10] 40.6% | [11] 53.7% | [12] 17.5% | [13] 24.7% | [14] 25%

Cc1ccc(S(=O)(=O)N2CCN(S(=O)(=O)c3oc(-c4ccccc4)nc3C#N)CC2)cc1
inactive: [1] 93% | [3] 100% | [4] 87.6% | [16] 78.6% | [5] 63.7% | [6] 75.7% | [7] 71.8% | [8] 83% | [9] 76.1% | [10] 77.6% | [11] 90% | [12] 47.6% | [13] 84.6% | [18] 106% | [14] 82.5%

COc1ccc(NCc2cn(-c3ccc(C(=O)O)cc3)nc2-c2ccc(F)cc2)cc1C(F)(F)F
inactive: [1] 68.3% | [3] 82.6% | [4] 75.4% | [5] 26.7% | [6] 41.6% | [7] 57.2% | [8] 64.4% | [17] 47.5% | [9] 33.2% | [10] 36.8% | [11] 60.1% | [12] 30.5% | [13] 39.5% | [18] 51.7% | [14] 24.1%

COc1ccc(OC)c(-n2cc(C#N)c(N)c2C(=O)c2ccc(Cl)cc2Cl)c1
inactive: [1] 91.6% | [3] 64.2% | [4] 55.5% | [15] 37.8% | [5] 54.2% | [6] 11.4% | [7] 86.2% | [8] 30.4% | [9] 48.3% | [11] 26.8% | [12] 16.1% | [13] 29.4% | [18] 64.8% | [14] 27.4%
active: [10] -37.1%

C#C[C@]1(O)CC[C@H]2[C@@H]3CC=C4c5sc(Nc6ccc(N(C)C)cc6)nc5CC[C@]4(C)[C@H]3CC[C@@]21C
active: [1] 9.62% | [3] -10.7% | [4] -51.3% | [15] 5.44% | [5] 0.6% | [6] -1.45% | [8] 9.68% | [9] -58.8% | [10] 5.17% | [11] 4.36% | [12] -36.2% | [13] -77.9% | [14] 2.83%
inactive: [7] 36.1% | [18] 33.4%
